This passage reports growth inhibition results from PubChem BioAssay (NCI).

This is part of a sample that, as a whole, favours compounds with a hit. Of some 79,000 tested, about 15% had one in any assay. Active and inactive are the calls of the source. Rule as the data show it: active = growth inhibition above about 70%; inactive = the rest.

A short description of this assay: NCI Yeast Anticancer Drug Screen. Data for the mlh1 strain (AID 171).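 Also: 0% = growth of vehicle-treated control cultures of the same strain.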 The following applies: S. cerevisiae mlh1 strain growth inhibition; at 1.2 µM; active compounds read high. A digest of the protocol:
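Vehicle-normalised growth inhibition of a repair- or checkpoint-altered yeast strain following compound treatment.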
In the case of `O=[N+]([O-])c1cc[n+]([O-])cc1`, the growth inhibition is 3% (inactive).

On to `CC1(C)CC(=O)C(/C=N/c2nc(-c3ccccc3)cs2)=C(O)C1`, for which the growth inhibition is 0% (inactive).

In the case of `Nc1nc(N)c2nc(CNc3ccc(C(=O)NC(CCC(=O)O)C(=O)O)cc3F)cnc2n1` (stereo unspecified), the growth inhibition is 16% (inactive).

In the case of `COC(=O)CC1(O)C(/C=C/c2ccccc2)C(C(=O)OC)C(=O)C(C(=O)OC)C1C(=O)OC` (stereo unspecified), the growth inhibition was 1% (inactive).

On to `CC(C)(C)c1ccc(NS(=O)(=O)c2ccc(N)cc2)cc1`, for which the growth inhibition was 5% (inactive).

Regarding `CCN(CC)CCNc1ccc([N+](=O)[O-])c2nc3ccccc3c(N)c12`, the growth inhibition was -5% (inactive).

On to `CCCCN(CCCC)C(=O)/C=C/c1ccccc1`, for which the growth inhibition is -9% (inactive).

In the case of `O=c1[nH]c(-c2ccccc2)nc2c1sc1nc3ccccc3n12`, the growth inhibition was -24% (inactive).

With `O=[N+]([O-])c1ccc2c(c1)/C(=N/N=C1c3ccccc3Cc3ccccc31)c1cc([N+](=O)[O-])cc([N+](=O)[O-])c1-2`, the growth inhibition was 15% (inactive).

Consider `CC(C)C(C)/C=C\C(C)C1CCC2C3=CC=C4CC(O)CCC4(C)C3CCC21C` (stereo unspecified), for which the growth inhibition was -1% (inactive).

As to `O=C1Nc2ccc(Br)cc2C1=Nc1ccc2c(c1)OCO2`, the growth inhibition was -8% (inactive).

As for `CCCCOCn1c(=O)[nH]c(=O)c2cc(Br)ccc21`, the growth inhibition is -48% (inactive).

Regarding `Cc1ccc(S/C(=C\C(=O)O)c2ccccc2)cc1`, the growth inhibition is -6% (inactive).

With `O=[N+]([O-])/C=C/c1cc(Cl)c(/C=C/[N+](=O)[O-])cc1Cl`, the growth inhibition is 36% (inactive).

Take `Cc1cc(S(=O)(=O)Nc2nnc3cnc4ccccc4n23)c(S)cc1Cl`: the growth inhibition was -3% (inactive).

With `O=C(/C=C/c1cc(Cl)cc(Cl)c1O)c1cccc(O)c1`, the growth inhibition was 0% (inactive).
